The source of these data is PubChem BioAssay.

Records with an inconclusive call do not appear. Active and inactive are the calls of the source. Cut-off read from the data, not from the text of the source, unless noted: active = inhibition above about 30%; inactive = the rest.

The nature of assay [1]: Her2 expression decrease, cell viability multiplex – SKBR3 breast tumor cells, AlphaScreen, ATP viability, primary screen (AID 461;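 active = Her2 level under about 52% in both replicate screens, with viability over 70% of control, limit read from the data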;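 for Her2 level: lower value means less Her2 protein in the cells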;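 for viability: percent of carrier control wells set as 100% viability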). To be noted: SKBR3 Her2 protein level, 18-24 h, measured here: SKBR3 viability, ATP luminescence, at 10 µM. In general terms: Alpha assays give light when donor and acceptor beads are brought close together.
Assay [2] addresses Receptor tyrosine-protein kinase erbB-2 (Homo sapiens) (UniProt P04626). The assay is described as above. To be noted: 18-24 h, at 10 µM, stronger effect = lower value.
Assay [3] in a line: reduced viability of SK-BR-3 breast cancer cells – cell-based, 24 h, human, pilot screen (AID 572;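 active = viability at or below 10% of carrier control in both of two separate runs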;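 note: compound exposure lasted between 18 and 24 h rather than exactly 24 h; 100% = carrier-treated control wells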). Particulars: SK-BR-3 viability, CellTiter-Glo luminescence, at 10 µM, stronger effect = lower value. Background: Cellular ATP, detected with luciferase, serves as a proxy for viable cell number.
The nature of assay [4]: HUVEC growth inhibition – cell-based, human, primary screen (AID 575;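 active = viability at or below 30% in both replicate assays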;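 note: 100% = median of untreated cell wells with 0.1% DMSO on each plate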). To be noted: HUVEC proliferation, CellTiter-Glo luminescence, 72 h; at 10 µM; stronger effect = lower value.
Assay [5] is described as follows: H69AR cell proliferation blockers – human, duplicate replicates, primary screen (AID 580;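 active = viability at or under a set limit in both replicates, limit being median viability minus 3 SD, cut at about 48% in these data, passing the limit was not always enough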;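 note: 100% = mean luminescence of untreated wells and 0% = no signal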). Particulars: H69AR lung tumor cells viability, ATP luminescence, 72 h; at 10 µM; stronger effect = lower value.
Assay [6] can be described thus: MRP1 drug-resistance reversers in H69AR cells – cell-based, doxorubicin co-treatment, pilot screen (AID 601;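 active = viability loss from added drug above about 55%, and viability with drug at most 40%, in both replicates, limit read from the data, passing the limit was not always enough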). Particulars: CellTiter-Glo, 72 h, at 10 µM; for differential viability (reversal): stronger effect = higher value.
Assay [7] in a line: yeast transport mutant growth inhibition pilot in 384-well plates, post-Golgi transport modulator project (AID 636; in the data active = inhibition above about 31%). To be noted: absorbance 615 nm, about 18 h, stronger effect = higher value.
Assay [8] can be described thus: growth suppression of yeast trafficking mutant, preliminary HTS, modulators of trafficking downstream of Golgi apparatus project, 1536-format plate, OD 615 nm (AID 637). Particulars: yeast transport mutant growth, absorbance 615 nm, 18 h; stronger effect = higher value.
Assay [9] can be described thus: S. cerevisiae growth inhibition in permissive medium (OD615), pilot counter-assay for S. cerevisiae lifespan shortening project, permissive growth control (AID 705;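 active = growth inhibition above 25% in both replicates, a cutoff set 3 SD above the mean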). Particulars: OD615, 24 h, at 10 µM, stronger effect = higher value.
Assay [10] in a line: S. cerevisiae growth inhibition in restrictive medium, OD615, pilot screen, restrictive growth control, yeast lifespan reduction project (AID 706;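 active = growth inhibition above a set limit, 3 SD over mean compound inhibition, in both replicates, cut at about 43% in these data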;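 note: modified DeaD lifespan yeast strain shifted to restrictive glucose medium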). To be noted: OD615, 48 h, at 10 µM, stronger effect = higher value.
A short description of assay [11]: doxorubicin toxicity protection in MRP-1 cells – H69AR cells, CellTiter-Glo, duplicate, MRP-1 activator project, pilot screen (AID 807;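 active = viability increase at or above a cutoff of the median across tested compounds plus 3 SD, cut at about 8.5% in these data, passing the limit was not always enough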;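 note: compound pretreatment 18-22 h then 72 h combined with doxorubicin; 0% = doxorubicin alone and 100% = vehicle without doxorubicin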). To be noted: H69AR viability with doxorubicin, CellTiter-Glo luminescence; at 10 µM; stronger effect = higher value.
Assay [12] in a line: viability of HCT116 without oncogenic beta-catenin – human colon tumor cells, pilot screen (AID 823;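 active = cell viability at or below a set limit in both duplicate runs, the limit being the all-compound median minus 4 SD, cut at about 23% in these data, passing the limit was not always enough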;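 note: 0% = wells killed by 20 µM Hyamine and 100% = untreated DMSO cell wells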). Particulars: HCT116 beta-catenin knockout viability, CellTiter-Glo, 60 h; at 10 µM; stronger effect = lower value.
Assay [13] in a line: viability of PTEN-null HCT116 cells – cell-based, HCT116 clonal line, CellTiter-Glo, pilot screen (AID 824;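 active = viability at or below 27.92% in each of two runs, the all-compound median minus 4 SD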;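 note: 0% = 20 µM Hyamine control and 100% = vehicle cell control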). Particulars: HCT116 PTEN-deleted viability, 60 h, at 10 µM, stronger effect = lower value.
A short description of assay [14]: RAM pathway blockade in budding yeast – dse1pr::URA3 reporter, 5-FOA selection, pilot screen (AID 869;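 active = inhibition over a set limit, the all-compound mean plus 3 SD, in both replicate runs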;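 note: 0% = DMSO wells with no growth and 100% = 10 µM 1-NA-PP1 with full growth; RAM network block rescues cells from 5-FOA so hits raise OD615 growth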). To be noted: S. cerevisiae dse1pr::URA3 5-FOA growth, OD615, 2 d; at 10 µM; stronger effect = higher value; strain carries analog-sensitive mutant Cbk1 kinase.
Assay [15] in a line: RAM signaling pathway blockade in yeast – S. cerevisiae, Pdr1DBD-CYC8 efflux-inhibited sensitized strain, primary screen (AID 1298;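 active = RAM network inhibition above 8.4% in each of two replicates, 3 SD over the compound average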;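 note: 0% = DMSO untreated cells without growth and 100% = 10 µM 1-NA-PP1 full growth; higher means more yeast growth rescued from 5-FOA killing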). To be noted: S. cerevisiae cbk1-as DSE1-URA3 strain, 5-FOA growth OD615, 2 d; at 50 µM; stronger effect = higher value.
[16] abbreviates: H69AR cells + 2 uM doxorubicin, measured here: viability with 2 uM doxorubicin, stronger effect = lower value.
Where [17] appears, read: H69AR cells, compound alone cytotoxicity.

Receptor tyrosine-protein kinase erbB-2 (Homo sapiens), sequence (P04626 whole entry, looked up): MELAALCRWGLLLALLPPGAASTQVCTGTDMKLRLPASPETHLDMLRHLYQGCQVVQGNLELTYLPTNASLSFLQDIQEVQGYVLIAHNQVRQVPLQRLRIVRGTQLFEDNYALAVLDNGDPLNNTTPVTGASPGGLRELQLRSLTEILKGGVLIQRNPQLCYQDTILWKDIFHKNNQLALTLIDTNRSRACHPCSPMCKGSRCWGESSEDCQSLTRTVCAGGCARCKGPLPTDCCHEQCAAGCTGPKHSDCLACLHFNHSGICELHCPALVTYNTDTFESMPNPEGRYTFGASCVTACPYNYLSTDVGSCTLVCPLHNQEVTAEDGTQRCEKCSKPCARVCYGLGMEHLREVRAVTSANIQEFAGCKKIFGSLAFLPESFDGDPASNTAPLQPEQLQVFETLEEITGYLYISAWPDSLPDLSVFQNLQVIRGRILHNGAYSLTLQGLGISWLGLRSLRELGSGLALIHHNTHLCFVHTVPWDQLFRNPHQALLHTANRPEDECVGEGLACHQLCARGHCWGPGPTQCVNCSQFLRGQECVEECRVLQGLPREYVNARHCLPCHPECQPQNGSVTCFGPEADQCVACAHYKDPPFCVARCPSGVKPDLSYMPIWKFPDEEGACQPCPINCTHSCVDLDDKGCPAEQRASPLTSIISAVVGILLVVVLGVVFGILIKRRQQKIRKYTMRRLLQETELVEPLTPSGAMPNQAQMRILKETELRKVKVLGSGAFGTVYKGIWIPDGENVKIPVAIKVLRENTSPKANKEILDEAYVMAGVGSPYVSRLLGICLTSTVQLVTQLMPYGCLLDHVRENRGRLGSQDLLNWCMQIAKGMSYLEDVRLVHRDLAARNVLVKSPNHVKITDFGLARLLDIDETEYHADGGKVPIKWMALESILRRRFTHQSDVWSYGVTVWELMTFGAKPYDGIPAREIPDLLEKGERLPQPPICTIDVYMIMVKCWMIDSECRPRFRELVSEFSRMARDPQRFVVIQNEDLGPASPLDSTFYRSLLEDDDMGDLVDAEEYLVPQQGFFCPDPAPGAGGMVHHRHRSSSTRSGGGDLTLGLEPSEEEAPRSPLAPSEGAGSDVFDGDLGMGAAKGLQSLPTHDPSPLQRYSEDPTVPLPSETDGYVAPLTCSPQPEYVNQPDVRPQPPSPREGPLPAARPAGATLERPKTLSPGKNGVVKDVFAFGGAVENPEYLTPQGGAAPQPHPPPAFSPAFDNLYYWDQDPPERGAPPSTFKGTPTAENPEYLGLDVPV

The term viability denotes a read-out of living cells in per cent, often relative to untreated cells. As a reminder, the inhibition is the drop in the measured response relative to a control, in per cent. For the compound `COc1ccc(-c2noc(COc3ccc(Cl)c(C)c3)n2)cc1`, the viability is 91% in assay [1]; 91% (inactive) in [3]; 99.6% (inactive) in assay [4]; 88.4% (inactive) in [5]; 83.7% in [6] (setting [16]); 88.4% in assay [6] (setting [17]). For the same compound, the results for the viability in assay [12] and in [13] were 101% (inactive) and 91.5% (inactive), respectively. Also, the Her2 level in assay [2] was 115% (inactive). Moreover, in assay [6] (H69AR cells + 2 uM doxorubicin), the differential viability (reversal) was 4.7% (inactive). Besides, the inhibition in assay [7] is -5.07% (inactive); in [8], -7.38% (inactive); in [14], 6.36% (active). Also, the growth inhibition is -7.56% (inactive) in [9] and -29% (inactive) in [10]. For the same compound, the viability increase in assay [11] was 0.12% (inactive). Besides, the RAM network inhibition in [15] is 8.54% (inactive).
For `CC1CCc2nn(CC(=O)NCc3ccc(F)cc3)cc2C1` (stereo not given), the viability in assay [1] is 122%; in assay [3], 122% (inactive); in assay [4], 79.4% (inactive); in [5] it was 89.4% (inactive); in [6] (setting [16]), 93.6%; in [6] (setting [17]) it was 89.4%. The viability is 86.4% (inactive) in assay [12] and 87.6% (inactive) in [13]. In addition, the Her2 level in assay [2] is 102% (inactive). Further, the differential viability (reversal) in assay [6] (H69AR cells + 2 uM doxorubicin) was -4.28% (inactive). The results for the inhibition in assay [7], in assay [8] and in assay [14] were -0.51% (inactive), -2.33% (inactive) and -0.73% (inactive), respectively. The figures for the growth inhibition in assay [9] and in assay [10] were -3.91% (inactive) and 8.68% (inactive), respectively. In assay [11], the viability increase was -2.02% (inactive). The RAM network inhibition in assay [15] was 1.16% (inactive).
As to `COc1ccc(CCNC(=O)CSc2nnnn2-c2ccccc2OC)cc1OC`, the viability in assay [1] was 91%; in [3], 91% (inactive); in assay [4], 102% (inactive); in [5], 90.1% (inactive); in [6] (setting [16]), 89.1%; in [6] (setting [17]), 90.1%. Also, the viability is 86.9% (inactive) in assay [12] and 92.3% (inactive) in assay [13]. Besides, the Her2 level in [2] was 99.5% (inactive). In addition, the differential viability (reversal) in [6] (H69AR cells + 2 uM doxorubicin) was 0.99% (inactive). The inhibition was -7.33% (inactive) in [7], -0.5% (inactive) in assay [8] and 1.64% (inactive) in assay [14]. For the same compound, the growth inhibition was -2.03% (inactive) in [9] and 2.95% (inactive) in [10]. Further, in [11], the viability increase is -2.14% (inactive). In addition, in assay [15], the RAM network inhibition was 6.51% (inactive).
Turning to `CCCCn1c(SCC(=O)OCC)nc2c1c(=O)[nH]c(=O)n2C`, the viability in [1] is 100%; in assay [3] it was 100% (inactive); in assay [4] it was 96.8% (inactive); in assay [5], 97.3% (inactive); in [6] (setting [16]), 96.8%; in [6] (setting [17]), 97.3%. For the same compound, the viability in assay [12] was 94.4% (inactive); in assay [13], 91.6% (inactive). For the same compound, the Her2 level in [2] is 93% (inactive). Also, in [6] (H69AR cells + 2 uM doxorubicin), the differential viability (reversal) was 0.46% (inactive). Besides, the values for the inhibition in assay [7], in assay [8] and in assay [14] were -2.53% (inactive), 0.33% (inactive) and 1.31% (inactive), respectively. In addition, the growth inhibition in assay [9] was 0.935% (inactive); in assay [10], 1.66% (inactive). Moreover, the viability increase in [11] was -2.5% (inactive). Also, the RAM network inhibition in [15] is 0.35% (inactive).
Regarding `CCN1CCN(c2nc3c(c(=O)[nH]c(=O)n3C)n2CCSc2nc3ccccc3s2)CC1`, the viability is 95.5% in assay [1]; 95.5% (inactive) in assay [3]; 115% (inactive) in [4]; 88.6% (inactive) in [5]; 97.1% in assay [6] (setting [16]); 88.6% in assay [6] (setting [17]). In addition, the viability was 96.9% (inactive) in [12] and 91.4% (inactive) in [13]. For the same compound, the Her2 level in assay [2] is 95% (inactive). The differential viability (reversal) in [6] (H69AR cells + 2 uM doxorubicin) was -8.44% (inactive). For the same compound, the inhibition in assay [7] was -1.73% (inactive); in assay [8], 4% (inactive); in assay [14] it was 0.9% (inactive). Also, the growth inhibition in assay [9] was 1.81% (inactive); in assay [10], -6% (inactive). In addition, in assay [11], the viability increase is -1.2% (inactive). Further, in [15], the RAM network inhibition was -0.84% (inactive).
